This passage reports sensor-assay potency score (higher = more potent) results from the OligoGym collection.
Further: reference of the scale not given here.

The first experiment addresses LRRC1. Nature of the experiment: pooled miR-30 sensor sort-seq; sequence = guide strand. The settings on record: shRNA.
As to TCTCTTGACAAGTAGGTTCAGA, the sensor-assay potency score (higher = more potent) was -0.443. On the same count and under the same terms, for TTGACAGCACGCTCGTTCCAGG the value was -1.01; for TTCTAGTCTTCGCAGCTGGGTA, -0.92; for TAGTTTTCCAATGCCATCCGGA, -0.337. Same read-out and setting: under TTCTTCTAGTCTTCGCAGCTGG stands -0.37; under TCTGTTGACAGCACGCTCGTTC, 0.237; under TTTCTGTAAGAACTAACTCAGT, -0.926. Still for that read-out and setting: under TTTTGTTTGAGTCCAGTCCTTT stands -0.559; under TTGCCTGTGACACCTCTGCAGG, -1.09.

On to TTTTCTGTAAGAACTAACTCAG, for which the sensor-assay potency score (higher = more potent) is -0.115. For TAGCTGGAAAAATTGCTCGGGC, the sensor-assay potency score (higher = more potent) is -0.498. Same read-out and setting: under TTTCGTAATTTGACTAGCTGGA stands 0.0536.

Another experiment deals with LRRC45. The experiment is described as above. The settings on record: shRNA.
Take TTGAGAGCGTTGATGATGGAGT: the sensor-assay potency score (higher = more potent) is -0.215. Still for that read-out and setting: under TGAACTTCCGCTCCAACTCGTC stands -0.925; under TGACATGCTGGTCATCTCCTGC, -0.943. The same measure, in the same setting: for AATAGTCTCCATCAAGTCGAGG the value was -1.73.

TTCTGCAGGAAGCTCGCCCTCT: the sensor-assay potency score (higher = more potent) was -0.654. Still for that read-out and setting: for TGCAGCTTCCTGCTGCTCCAGC the value was -1.24.
